# Assay results: article PMC7862700, “An all-to-all approach to the identification of sequence-specific readers for epigenetic DNA modifications on cytosine”
# Legend:
# Experiment in all cases: DAPPL (digital affinity profiling via proximity ligation, sequencing); 10 mM Tris-HCl pH 7.5, 50 mM NaCl, 1 mM DTT, 4% glycerol, room temperature, 30 min; GST-TFs on glutathione beads, 16-mer random dsDNA library, 0.1% formaldehyde crosslink after washing; high values mean tight binding
# [1] = target: T1, FLI1 (Homo sapiens, UniProt Q01543 1-452); settings: protein: recombinant; tags: N-terminal GST; dsDNA, one strand shown
# T1 sequence: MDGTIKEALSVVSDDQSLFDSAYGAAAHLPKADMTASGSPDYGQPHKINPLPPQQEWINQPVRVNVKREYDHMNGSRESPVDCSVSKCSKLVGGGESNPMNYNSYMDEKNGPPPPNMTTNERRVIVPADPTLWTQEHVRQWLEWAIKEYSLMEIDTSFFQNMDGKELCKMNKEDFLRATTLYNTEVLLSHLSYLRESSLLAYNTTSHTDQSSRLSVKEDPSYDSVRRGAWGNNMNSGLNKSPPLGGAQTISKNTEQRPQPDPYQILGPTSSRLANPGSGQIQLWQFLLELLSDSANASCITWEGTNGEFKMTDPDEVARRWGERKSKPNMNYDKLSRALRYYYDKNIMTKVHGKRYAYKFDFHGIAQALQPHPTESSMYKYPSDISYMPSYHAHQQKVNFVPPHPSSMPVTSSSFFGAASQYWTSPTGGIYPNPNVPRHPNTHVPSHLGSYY
# Method in brief: (§1)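 Pools of DNA-barcoded human transcription factors, expressed in yeast as GST fusions on glutathione beads and combined with a tag-only sample, were incubated with 200 nmole of a 16-mer random double-stranded DNA library. Incubation took 30 min at room temperature in Tris/NaCl/DTT/glycerol buffer and was followed by washing, 0.1% formaldehyde crosslinking, proximity ligation (BsaI/T4 ligase, 1 h, 37 °C), PCR amplification and sequencing on an Illumina NextSeq500. Binding signal is the ratio of a hexamer's read frequency for a factor to its frequency for the tag-only sample.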
# [2] = target: T2, ELK1 (Homo sapiens, UniProt P19419 1-428); settings: protein: recombinant; tags: N-terminal GST; dsDNA, one strand shown
# T2 sequence: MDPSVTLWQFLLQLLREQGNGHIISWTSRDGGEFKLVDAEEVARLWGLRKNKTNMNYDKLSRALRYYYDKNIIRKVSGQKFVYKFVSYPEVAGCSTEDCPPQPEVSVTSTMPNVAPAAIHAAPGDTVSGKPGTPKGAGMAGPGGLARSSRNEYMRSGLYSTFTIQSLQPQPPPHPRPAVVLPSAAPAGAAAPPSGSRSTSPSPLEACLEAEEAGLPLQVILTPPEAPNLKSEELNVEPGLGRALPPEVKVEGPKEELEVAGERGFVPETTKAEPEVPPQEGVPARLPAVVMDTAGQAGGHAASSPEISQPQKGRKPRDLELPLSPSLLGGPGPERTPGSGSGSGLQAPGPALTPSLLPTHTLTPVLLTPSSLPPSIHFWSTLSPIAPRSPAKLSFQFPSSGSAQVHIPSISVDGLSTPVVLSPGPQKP
# Method in brief: as §1
# [3] = target: T3, GABPA (Homo sapiens, UniProt Q06546 1-454); settings: protein: recombinant; tags: N-terminal GST; dsDNA, one strand shown
# T3 sequence: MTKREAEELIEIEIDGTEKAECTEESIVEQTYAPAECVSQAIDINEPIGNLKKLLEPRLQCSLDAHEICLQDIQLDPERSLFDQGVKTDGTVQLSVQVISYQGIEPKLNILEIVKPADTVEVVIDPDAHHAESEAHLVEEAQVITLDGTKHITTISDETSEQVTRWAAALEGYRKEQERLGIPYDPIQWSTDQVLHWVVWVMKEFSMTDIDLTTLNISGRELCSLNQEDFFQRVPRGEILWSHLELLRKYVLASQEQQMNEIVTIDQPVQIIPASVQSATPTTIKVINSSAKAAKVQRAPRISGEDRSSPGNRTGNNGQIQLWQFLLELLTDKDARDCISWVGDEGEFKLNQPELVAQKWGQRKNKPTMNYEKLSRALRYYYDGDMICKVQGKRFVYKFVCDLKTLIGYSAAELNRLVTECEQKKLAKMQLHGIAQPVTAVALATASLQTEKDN
# Method in brief: as §1
# [4] = target: T4, ERG (Homo sapiens, UniProt P11308 1-479); settings: protein: recombinant; tags: N-terminal GST; dsDNA, one strand shown
# T4 sequence: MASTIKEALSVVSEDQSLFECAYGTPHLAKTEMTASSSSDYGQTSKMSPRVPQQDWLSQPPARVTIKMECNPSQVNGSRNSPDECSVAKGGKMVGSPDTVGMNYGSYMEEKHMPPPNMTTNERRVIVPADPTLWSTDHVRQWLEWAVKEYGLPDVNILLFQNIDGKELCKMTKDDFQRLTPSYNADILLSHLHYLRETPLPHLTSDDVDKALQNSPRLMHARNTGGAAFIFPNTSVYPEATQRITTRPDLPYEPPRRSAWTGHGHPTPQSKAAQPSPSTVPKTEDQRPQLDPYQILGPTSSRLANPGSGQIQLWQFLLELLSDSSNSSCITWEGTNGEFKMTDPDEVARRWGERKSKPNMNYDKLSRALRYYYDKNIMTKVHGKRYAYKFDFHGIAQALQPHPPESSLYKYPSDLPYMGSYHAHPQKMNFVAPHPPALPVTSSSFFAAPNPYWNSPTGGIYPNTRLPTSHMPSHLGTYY
# Method in brief: as §1
# [5] = target: ELF1 (Homo sapiens, UniProt P32519 1-619); settings: protein: recombinant; tags: N-terminal GST; dsDNA, one strand shown
# Method in brief: as §1
# [6] = target: T5, EHF (Homo sapiens, UniProt Q9NZC4 1-300); settings: protein: recombinant; tags: N-terminal GST; dsDNA, one strand shown
# T5 sequence: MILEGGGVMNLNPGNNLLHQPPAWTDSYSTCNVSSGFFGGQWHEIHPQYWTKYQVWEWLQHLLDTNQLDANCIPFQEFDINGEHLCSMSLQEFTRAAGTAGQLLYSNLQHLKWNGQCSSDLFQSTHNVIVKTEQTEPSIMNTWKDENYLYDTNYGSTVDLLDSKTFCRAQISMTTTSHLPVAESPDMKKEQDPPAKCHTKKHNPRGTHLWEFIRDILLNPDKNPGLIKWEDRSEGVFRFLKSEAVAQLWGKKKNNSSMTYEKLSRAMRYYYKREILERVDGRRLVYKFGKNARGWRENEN
# Method in brief: as §1
# [7] = target: SPI1 (Homo sapiens, UniProt P17947 1-270); settings: protein: recombinant; tags: N-terminal GST; dsDNA, one strand shown
# Method in brief: as §1
# [8] = target: SPIB (Homo sapiens, UniProt Q01892 1-262); settings: protein: recombinant; tags: N-terminal GST; dsDNA, one strand shown
# Method in brief: as §1
# [9] = target: T6, ELK3 (Homo sapiens, UniProt P41970 1-407); settings: protein: recombinant; tags: N-terminal GST; dsDNA, one strand shown
# T6 sequence: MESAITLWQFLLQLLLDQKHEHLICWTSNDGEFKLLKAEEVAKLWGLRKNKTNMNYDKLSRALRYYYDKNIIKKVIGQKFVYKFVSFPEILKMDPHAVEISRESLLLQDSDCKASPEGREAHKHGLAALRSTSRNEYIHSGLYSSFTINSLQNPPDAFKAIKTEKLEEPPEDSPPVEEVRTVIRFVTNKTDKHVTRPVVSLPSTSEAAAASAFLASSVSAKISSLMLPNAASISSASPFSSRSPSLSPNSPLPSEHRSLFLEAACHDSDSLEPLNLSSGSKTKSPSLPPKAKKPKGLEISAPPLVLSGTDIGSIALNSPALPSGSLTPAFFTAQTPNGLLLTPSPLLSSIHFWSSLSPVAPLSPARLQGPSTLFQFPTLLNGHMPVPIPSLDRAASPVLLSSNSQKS
# Method in brief: as §1
# [10] = target: T7, FEV (Homo sapiens, UniProt Q99581 1-238); settings: protein: recombinant; tags: N-terminal GST; dsDNA, one strand shown
# T7 sequence: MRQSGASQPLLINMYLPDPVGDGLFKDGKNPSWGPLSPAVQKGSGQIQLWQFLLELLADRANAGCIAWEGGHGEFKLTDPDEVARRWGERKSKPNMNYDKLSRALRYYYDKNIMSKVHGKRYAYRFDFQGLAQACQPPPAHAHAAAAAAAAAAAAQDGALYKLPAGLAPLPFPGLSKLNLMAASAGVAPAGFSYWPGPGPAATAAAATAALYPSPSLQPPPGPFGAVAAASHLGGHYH
# Method in brief: as §1
# [11] = target: ETV5 (Homo sapiens, UniProt P41161 1-510); settings: protein: recombinant; tags: N-terminal GST; dsDNA, one strand shown
# Method in brief: as §1
# [12] = target: HSF1 (Homo sapiens, UniProt Q00613 1-529); settings: protein: recombinant; tags: N-terminal GST; chain copies: 3; dsDNA, one strand shown
# Method in brief: as §1
# [13] = target: T8, SPIC (Homo sapiens, UniProt Q8N5J4 1-248); settings: protein: recombinant; tags: N-terminal GST; dsDNA, one strand shown
# T8 sequence: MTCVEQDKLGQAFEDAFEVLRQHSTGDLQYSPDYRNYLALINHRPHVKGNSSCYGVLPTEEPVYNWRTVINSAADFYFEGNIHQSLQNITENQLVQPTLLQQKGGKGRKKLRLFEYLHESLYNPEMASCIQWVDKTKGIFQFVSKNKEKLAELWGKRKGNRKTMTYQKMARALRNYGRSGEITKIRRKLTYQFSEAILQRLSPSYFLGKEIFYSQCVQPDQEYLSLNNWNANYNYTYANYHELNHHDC
# Method in brief: as §1
# [14] = target: ELF4 (Homo sapiens, UniProt Q99607 1-663); settings: protein: recombinant; tags: N-terminal GST; dsDNA, one strand shown
# Method in brief: as §1
# [15] = target: T9, ELK4 (Homo sapiens, UniProt P28324-2 1-405); settings: protein: recombinant; tags: N-terminal GST; dsDNA, one strand shown
# T9 sequence: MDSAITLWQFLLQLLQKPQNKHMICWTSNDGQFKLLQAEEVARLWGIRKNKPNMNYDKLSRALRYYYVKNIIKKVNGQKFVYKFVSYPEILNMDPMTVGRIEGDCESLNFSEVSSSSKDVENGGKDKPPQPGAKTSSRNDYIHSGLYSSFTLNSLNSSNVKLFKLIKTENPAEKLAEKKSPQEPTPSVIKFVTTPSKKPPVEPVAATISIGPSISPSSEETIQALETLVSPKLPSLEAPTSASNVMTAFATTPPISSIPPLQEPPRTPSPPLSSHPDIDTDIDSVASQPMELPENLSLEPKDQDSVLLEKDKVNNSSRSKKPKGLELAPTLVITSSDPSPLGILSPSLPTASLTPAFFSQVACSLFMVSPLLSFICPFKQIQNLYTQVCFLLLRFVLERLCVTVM
# Method in brief: as §1
# [16] = target: T10, ETV2 (Homo sapiens, UniProt O00321 1-342); settings: protein: recombinant; tags: N-terminal GST; dsDNA, one strand shown
# T10 sequence: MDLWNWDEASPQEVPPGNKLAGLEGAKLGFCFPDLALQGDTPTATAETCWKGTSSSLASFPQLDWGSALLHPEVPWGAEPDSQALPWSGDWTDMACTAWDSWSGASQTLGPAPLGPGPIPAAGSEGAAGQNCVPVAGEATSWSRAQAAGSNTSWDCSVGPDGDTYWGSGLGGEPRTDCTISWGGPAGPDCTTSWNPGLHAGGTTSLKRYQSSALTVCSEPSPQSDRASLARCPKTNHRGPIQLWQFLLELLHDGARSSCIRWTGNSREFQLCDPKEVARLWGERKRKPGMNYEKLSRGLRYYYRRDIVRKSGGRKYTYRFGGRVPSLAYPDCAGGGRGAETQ
# Method in brief: as §1
# [17] = target: T11, ELF3 (Homo sapiens, UniProt P78545 1-371); settings: protein: recombinant; tags: N-terminal GST; dsDNA, one strand shown
# T11 sequence: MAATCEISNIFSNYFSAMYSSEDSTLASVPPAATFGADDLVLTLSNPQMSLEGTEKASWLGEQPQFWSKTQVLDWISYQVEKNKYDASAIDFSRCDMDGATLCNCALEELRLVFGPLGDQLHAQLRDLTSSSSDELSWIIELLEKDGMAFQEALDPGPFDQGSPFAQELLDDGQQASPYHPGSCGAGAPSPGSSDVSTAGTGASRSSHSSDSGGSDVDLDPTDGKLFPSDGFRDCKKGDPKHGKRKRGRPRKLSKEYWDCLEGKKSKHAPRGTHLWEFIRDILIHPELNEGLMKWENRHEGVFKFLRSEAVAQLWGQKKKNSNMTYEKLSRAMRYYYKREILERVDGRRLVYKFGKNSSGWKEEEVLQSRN
# Method in brief: as §1
# [18] = target: CRX (Homo sapiens, UniProt O43186 1-299); settings: protein: recombinant; tags: N-terminal GST; dsDNA, one strand shown
# Method in brief: as §1
# [19] = target: ETV1 (Homo sapiens, UniProt P50549 1-477); settings: protein: recombinant; tags: N-terminal GST; dsDNA, one strand shown
# Method in brief: as §1
# Chain of ETV1 (P50549 whole entry): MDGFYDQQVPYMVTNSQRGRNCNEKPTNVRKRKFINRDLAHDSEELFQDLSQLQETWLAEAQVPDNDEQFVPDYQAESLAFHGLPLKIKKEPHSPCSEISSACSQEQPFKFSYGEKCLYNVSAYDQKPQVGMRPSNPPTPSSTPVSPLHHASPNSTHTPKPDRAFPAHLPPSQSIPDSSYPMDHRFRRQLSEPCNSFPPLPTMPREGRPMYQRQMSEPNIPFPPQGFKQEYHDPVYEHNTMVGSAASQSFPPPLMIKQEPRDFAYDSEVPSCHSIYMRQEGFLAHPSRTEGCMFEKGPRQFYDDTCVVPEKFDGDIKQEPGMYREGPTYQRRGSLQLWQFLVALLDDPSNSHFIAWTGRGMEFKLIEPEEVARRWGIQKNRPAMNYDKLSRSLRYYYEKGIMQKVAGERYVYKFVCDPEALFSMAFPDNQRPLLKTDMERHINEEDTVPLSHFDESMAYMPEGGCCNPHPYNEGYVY
# Chain of ELF4 (Q99607 whole entry): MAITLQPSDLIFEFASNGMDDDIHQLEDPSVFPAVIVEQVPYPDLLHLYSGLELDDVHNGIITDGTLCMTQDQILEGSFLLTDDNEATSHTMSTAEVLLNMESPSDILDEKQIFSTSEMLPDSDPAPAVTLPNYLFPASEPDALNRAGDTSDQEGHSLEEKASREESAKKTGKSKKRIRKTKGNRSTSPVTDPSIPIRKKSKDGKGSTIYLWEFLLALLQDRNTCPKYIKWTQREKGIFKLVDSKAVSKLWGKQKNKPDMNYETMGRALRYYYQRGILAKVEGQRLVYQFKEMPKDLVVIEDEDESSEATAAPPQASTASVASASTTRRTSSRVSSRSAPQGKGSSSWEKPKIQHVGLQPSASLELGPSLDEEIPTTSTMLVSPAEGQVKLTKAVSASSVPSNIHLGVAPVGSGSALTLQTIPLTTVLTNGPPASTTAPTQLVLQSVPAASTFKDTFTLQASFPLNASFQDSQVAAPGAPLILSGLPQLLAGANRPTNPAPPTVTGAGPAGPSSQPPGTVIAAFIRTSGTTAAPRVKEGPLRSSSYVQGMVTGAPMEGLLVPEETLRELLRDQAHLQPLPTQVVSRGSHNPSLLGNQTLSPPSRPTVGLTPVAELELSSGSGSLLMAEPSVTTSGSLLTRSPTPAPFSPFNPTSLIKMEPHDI
# Chain of HSF1 (Q00613 whole entry): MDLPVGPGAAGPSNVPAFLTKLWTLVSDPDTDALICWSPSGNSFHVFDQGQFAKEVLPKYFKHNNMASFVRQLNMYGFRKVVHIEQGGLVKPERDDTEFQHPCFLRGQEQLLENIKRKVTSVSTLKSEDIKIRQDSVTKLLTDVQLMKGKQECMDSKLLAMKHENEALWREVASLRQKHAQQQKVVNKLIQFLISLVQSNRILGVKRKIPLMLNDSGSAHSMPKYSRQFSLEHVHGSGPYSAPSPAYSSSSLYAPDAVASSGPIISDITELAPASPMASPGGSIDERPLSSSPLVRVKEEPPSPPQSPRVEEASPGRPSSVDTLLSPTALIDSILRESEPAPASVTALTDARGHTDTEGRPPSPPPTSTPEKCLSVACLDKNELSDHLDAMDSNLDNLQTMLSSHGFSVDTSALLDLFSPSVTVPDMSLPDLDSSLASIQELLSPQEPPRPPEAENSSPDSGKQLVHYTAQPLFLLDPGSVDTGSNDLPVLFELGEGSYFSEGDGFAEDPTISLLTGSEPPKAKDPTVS
# Chain of CRX (O43186 whole entry): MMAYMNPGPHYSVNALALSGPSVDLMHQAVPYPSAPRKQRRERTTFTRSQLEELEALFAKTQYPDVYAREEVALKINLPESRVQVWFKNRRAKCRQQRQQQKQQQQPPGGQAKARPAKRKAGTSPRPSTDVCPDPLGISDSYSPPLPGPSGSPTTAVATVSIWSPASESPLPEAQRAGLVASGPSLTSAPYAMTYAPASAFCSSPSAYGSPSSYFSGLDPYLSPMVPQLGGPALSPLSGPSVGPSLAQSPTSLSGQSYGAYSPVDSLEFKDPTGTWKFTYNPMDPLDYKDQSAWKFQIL
# Chain of ETV5 (P41161 whole entry): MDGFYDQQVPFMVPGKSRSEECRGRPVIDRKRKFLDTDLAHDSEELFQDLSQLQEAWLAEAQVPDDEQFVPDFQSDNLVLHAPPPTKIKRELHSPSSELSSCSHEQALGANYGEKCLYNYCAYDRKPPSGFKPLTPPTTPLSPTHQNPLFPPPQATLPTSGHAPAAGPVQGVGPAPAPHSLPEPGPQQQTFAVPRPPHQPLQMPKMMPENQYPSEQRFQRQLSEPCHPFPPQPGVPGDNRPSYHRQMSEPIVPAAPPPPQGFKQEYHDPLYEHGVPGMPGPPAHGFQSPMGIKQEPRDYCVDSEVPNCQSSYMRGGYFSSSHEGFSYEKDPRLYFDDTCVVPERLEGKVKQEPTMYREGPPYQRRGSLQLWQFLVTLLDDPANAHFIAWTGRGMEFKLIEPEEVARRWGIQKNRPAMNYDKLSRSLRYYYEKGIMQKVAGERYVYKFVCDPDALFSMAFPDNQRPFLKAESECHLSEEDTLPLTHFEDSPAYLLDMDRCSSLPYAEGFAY
# Chain of ELF1 (P32519 whole entry): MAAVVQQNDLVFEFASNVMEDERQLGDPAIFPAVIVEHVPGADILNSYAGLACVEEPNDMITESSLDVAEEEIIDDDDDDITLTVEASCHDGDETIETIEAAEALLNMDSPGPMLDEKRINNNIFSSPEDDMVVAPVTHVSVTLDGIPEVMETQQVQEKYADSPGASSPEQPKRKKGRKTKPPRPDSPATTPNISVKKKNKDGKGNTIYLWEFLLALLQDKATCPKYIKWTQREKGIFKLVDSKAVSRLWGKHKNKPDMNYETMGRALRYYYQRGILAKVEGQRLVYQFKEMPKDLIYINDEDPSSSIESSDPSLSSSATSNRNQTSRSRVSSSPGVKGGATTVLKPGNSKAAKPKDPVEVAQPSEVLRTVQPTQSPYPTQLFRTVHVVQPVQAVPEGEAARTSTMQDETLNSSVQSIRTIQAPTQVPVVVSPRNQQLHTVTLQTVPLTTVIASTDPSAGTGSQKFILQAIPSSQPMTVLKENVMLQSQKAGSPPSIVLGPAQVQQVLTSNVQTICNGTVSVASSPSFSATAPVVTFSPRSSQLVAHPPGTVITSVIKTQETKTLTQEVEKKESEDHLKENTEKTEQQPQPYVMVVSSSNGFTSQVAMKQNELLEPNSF
# Chain of SPIB (Q01892 whole entry): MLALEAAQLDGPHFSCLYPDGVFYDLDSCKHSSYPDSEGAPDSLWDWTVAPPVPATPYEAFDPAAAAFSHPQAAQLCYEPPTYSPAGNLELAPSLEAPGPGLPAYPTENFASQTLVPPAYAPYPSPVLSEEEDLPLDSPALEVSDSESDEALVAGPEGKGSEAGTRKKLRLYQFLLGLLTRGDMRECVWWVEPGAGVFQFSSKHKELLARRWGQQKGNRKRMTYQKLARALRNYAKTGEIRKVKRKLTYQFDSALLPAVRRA
sequence,measurement,setting,value
ATGCTA,binding signal,[1],"1.21 fold enrichment (6-mer frequency, TF over GST control)"
same,binding signal,[2],"1.2 fold enrichment (6-mer frequency, TF over GST control)"
same,binding signal,[3],"1.25 fold enrichment (6-mer frequency, TF over GST control)"
same,binding signal,[4],"1.27 fold enrichment (6-mer frequency, TF over GST control)"
same,binding signal,[5],"1.23 fold enrichment (6-mer frequency, TF over GST control)"
same,binding signal,[6],"1.28 fold enrichment (6-mer frequency, TF over GST control)"
same,binding signal,[7],"1.22 fold enrichment (6-mer frequency, TF over GST control)"
same,binding signal,[8],"1.21 fold enrichment (6-mer frequency, TF over GST control)"
same,binding signal,[9],"1.37 fold enrichment (6-mer frequency, TF over GST control)"
same,binding signal,[10],"1.32 fold enrichment (6-mer frequency, TF over GST control)"
same,binding signal,[11],"1.33 fold enrichment (6-mer frequency, TF over GST control)"
same,binding signal,[12],"1.46 fold enrichment (6-mer frequency, TF over GST control)"
same,binding signal,[13],"1.23 fold enrichment (6-mer frequency, TF over GST control)"
same,binding signal,[14],"1.3 fold enrichment (6-mer frequency, TF over GST control)"
same,binding signal,[15],"1.32 fold enrichment (6-mer frequency, TF over GST control)"
same,binding signal,[16],"1.43 fold enrichment (6-mer frequency, TF over GST control)"
same,binding signal,[17],"1.29 fold enrichment (6-mer frequency, TF over GST control)"
same,binding signal,[18],"1.45 fold enrichment (6-mer frequency, TF over GST control)"
same,binding signal,[19],"1.31 fold enrichment (6-mer frequency, TF over GST control)"
